Drawing on PubChem BioAssay (Tox21), this text covers Potency for nine compounds.

Assay [1] deals with Peroxisome proliferator-activated receptor delta (Homo sapiens) (UniProt Q03181). Put plainly: qHTS assay to identify small molecule agonists of the peroxisome proliferator-activated receptor delta (PPARd) signaling pathway (AID 743212; calls by dose curve). The method, boiled down:
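Tox21 library screened in GeneBLAzer PPARd UAS-bla HEK293H cells. After compound treatment at 37 C, a FRET-based beta-lactamase substrate was applied for 2 h and fluorescence recorded.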
(Quantitative high-throughput screening tests each substance at several concentrations.)

Assay [2] is described as follows: qHTS assay to identify small molecule antagonists of the peroxisome proliferator-activated receptor delta (PPARd) signaling pathway - cell viability counter screen (AID 743213). Further: nearly all actives have a fitted effect of over 50% in size. Further: potency means the concentration at half of the fitted maximal effect. An outline of the steps: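 CellTiter-Glo was added to PPARd-bla HEK293H wells following 17 h compound treatment in the presence of 300 nM L165041. Luminescence was recorded after 30 min at room temperature.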

The target in assay [3] is Peroxisome proliferator-activated receptor delta (Homo sapiens) (UniProt Q03181). Description: qHTS assay to identify small molecule antagonists of the peroxisome proliferator-activated receptor delta (PPARd) signaling pathway (AID 743215; active means well fitted inhibition curve with a large enough effect in the signal ratio in the repeat runs, not every such curve was filed as active; the % refers to the signal ratio;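 further: cells stimulated with agonist L165041 at 300 nM final during compound exposure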; further: potency means the concentration at half of the fitted maximal effect). An outline of the steps:
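Here, a reporter line (HEK293H, beta-lactamase under a UAS) measures PPARd signaling. Compounds are tested against agonist L165041 at 300 nM final concentration over 17 h at 37 C, with fluorescence read after substrate.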

The target in assay [4] is Bile acid receptor (Homo sapiens) (UniProt Q96RI1). Description: qHTS assay to identify small molecule antagonists of the farnesoid-X-receptor (FXR) signaling pathway (AID 743217; active means well fitted inhibition curve with a large enough effect in the signal ratio in the repeat runs, not every such curve was filed as active; the % refers to the signal ratio). The method, boiled down:
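Test compounds are pin-transferred onto FXR-bla HEK 293T cells, then chenodeoxycholic acid is added at 50 uM final. After 16 h at 37 °C, LiveBLAzer B/G substrate is applied for 2 h at room temperature and fluorescence read.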

A short description of assay [5]: qHTS assay to identify small molecule agonists of the farnesoid-X-receptor (FXR) signaling pathway - cell viability counter screen (AID 743218). Further: nearly all actives have a fitted effect of over 45% in size. Further: potency means the concentration at half of the fitted maximal effect. An outline of the steps: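 Quantitative HTS counter screen measuring ATP-based viability via CellTiter-Glo luminescence in HEK 293T cells carrying a UAS-driven beta-lactamase reporter, after 16 h compound exposure at 37 C.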

Assay [6] addresses Bile acid receptor (Homo sapiens) (UniProt Q96RI1). Description: qHTS assay to identify small molecule agonists of the farnesoid-X-receptor (FXR) signaling pathway (AID 743220; active means well fitted activation curve with a large enough effect in the signal ratio in the repeat runs, not every such curve was filed as active; the % refers to the signal ratio). An outline of the steps: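 FXR-UAS-bla HEK 293T cells carrying a UAS-driven beta-lactamase reporter were plated for 5 h at 37C/5% CO2, then exposed to DMSO-dissolved Tox21 10K compounds for 16 h at 37C. A LiveBLAzer B/G FRET substrate was loaded for 2 h at room temperature before fluorescence reading.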

Assay [7] can be described thus: qHTS assay to identify small molecule antagonists of the farnesoid-X-receptor (FXR) signaling pathway - cell viability counter screen (AID 743221; active means well fitted cell-killing curve with a large enough effect in the repeat runs, not every such curve was filed as active; further: nearly all actives have a fitted effect of over 50% in size; further: potency means the concentration at half of the fitted maximal effect). The method, boiled down:
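After a 5 h settling period, FXR-bla HEK 293T cells receive compound and chenodeoxycholic acid (50 uM final) and incubate 16 h at 37 C; CellTiter-Glo luminescence, read after 30 min at room temperature, reports cell viability.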

Assay [8] can be described thus: qHTS assay to identify small molecule agonists of the vitamin D receptor (VDR) signaling pathway - cell viability counter screen (AID 743224). Further: nearly all actives have a fitted effect of over 50% in size. Further: potency means the concentration at half of the fitted maximal effect. An outline of the steps: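 CellTiter-Glo viability readout on VDR-bla cells, measured after 16 h of compound treatment at 37C in the same wells.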
The nature of assay [9]: qHTS assay to identify small molecule antagonists of the vitamin D receptor (VDR) signaling pathway - cell viability counter screen (AID 743225). Further: nearly all actives have a fitted effect of over 50% in size. Further: potency means the concentration at half of the fitted maximal effect. An outline of the steps:
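Parallel cytotoxicity test: VDR-UAS-bla HEK 293T, 3 nM (final) 1-alpha,25-dihydroxyvitamin D3 with test compound, 16 h, 37C. Endpoint is CellTiter-Glo luminescence in the same wells.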

Assay [10] in a line: qHTS assay to identify small molecule agonists of the NFkB signaling pathway - cell viability counter screen (AID 1159515; calls by dose curve; further: nearly all actives have a fitted effect of over 55% in size; further: potency means the concentration at half of the fitted maximal effect). The method, boiled down:
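Tox21 library compounds were tested for cytotoxicity against NFkB-bla ME-180 cells during a 5 hr exposure at 37 C. CellTiter-Glo luminescence served as the viability read-out.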

Assay [11] can be described thus: qHTS assay to identify small molecule agonists of the endoplasmic reticulum stress response signaling pathway - cell viability counter screen (AID 1159517; calls by dose curve; further: nearly all actives have a fitted effect of over 50% in size; further: potency means the concentration at half of the fitted maximal effect). The method, boiled down:
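In parallel with the ESRE reporter read, cytotoxicity was scored by CellTiter-Glo luminescence (30 min, room temperature) on HeLa ESRE-bla cells dosed for 5 hr.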

Assay [12] addresses Nuclear receptor ROR-gamma (Homo sapiens) (UniProt P51449). Put plainly: qHTS assay to identify small molecule antagonists of the retinoid-related orphan receptor gamma (ROR-gamma) signaling pathway (AID 1159521; further: nearly all actives have a fitted effect of over 50% in size; further: potency means the concentration at half of the fitted maximal effect). The method, boiled down:
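Decreased RORE-driven luciferase luminescence indicates antagonism. Tet-on RORγ CHO cells received compound, then 1 uM final doxycycline 2 h later; signal read after 16 h incubation.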

The nature of assay [13]: qHTS assay to identify small molecule agonists of the AP-1 signaling pathway - cell viability counter screen (AID 1159525; calls by dose curve; further: nearly all actives have a fitted effect of over 55% in size; further: potency means the concentration at half of the fitted maximal effect). The method, boiled down: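 Same-well cytotoxicity counter screen of the Tox21 10K library in ME-180 cells. The readout is ATP-dependent luminescence after 5 h compound treatment. Data are normalised to DMSO and tetra n-octyl ammonium bromide controls.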

Assay [14] in a line: qHTS assay to identify small molecule agonists of the AP-1 signaling pathway (AID 1159526; calls by dose curve).
Assay [15] concerns the target Retinoic acid receptor RXR-alpha (Homo sapiens) (UniProt P19793). Description: qHTS assay to identify small molecule agonists of the RXR signaling pathway (AID 1159527; calls by dose curve; further: nearly all actives have a fitted effect of over 35% in size). The method, boiled down:
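16 hr incubation of compound-treated RXR-alpha-UAS-bla HEK 293T cells (2% charcoal-stripped FBS, 37 C) preceded a 2 hr room-temperature LiveBLAzer FRET substrate step and blue/green fluorescence measurement.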

Assay [16] is described as follows: qHTS assay to identify small molecule agonists of the RXR signaling pathway - cell viability counter screen (AID 1159529). Further: nearly all actives have a fitted effect of over 50% in size. Further: potency means the concentration at half of the fitted maximal effect. The method, boiled down:
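In this parallel viability measure, GeneBLAzer RXR-alpha HEK 293T cells (2% charcoal-stripped FBS) were given a 5 hr preincubation, treated with compounds 16 hr at 37 C, and read by CellTiter-Glo luminescence.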

The target of assay [17] is Vitamin D3 receptor (Homo sapiens) (UniProt P11473). Put plainly: qHTS assay to identify small molecule agonists of the vitamin D receptor (VDR) signaling pathway (AID 743222; calls by dose curve). An outline of the steps:
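Tox21 cell reporter format: VDR-bla line, 16 h compound exposure in 5% CO2 at 37C, then fluorescence intensity after 2 h with LiveBLAzer B/G FRET substrate.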

Assay [18] is described as follows: qHTS assay to identify small molecule antagonists of the retinoid-related orphan receptor gamma (ROR-gamma) signaling pathway - cell viability counter screen (AID 1159520). Further: nearly all actives have a fitted effect of over 50% in size. Further: potency means the concentration at half of the fitted maximal effect. The method, boiled down: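 Tet-on ROR gamma CHO cells were given compounds for 2 hr, then doxycycline hyclate at 1 uM final, and incubated 16 hr at 37 C. Viability was measured as ATP content by CellTiter-Glo luminescence.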

For assay [19], the target named is Vitamin D3 receptor (Homo sapiens) (UniProt P11473). Put plainly: qHTS assay to identify small molecule antagonists of the vitamin D receptor (VDR) signaling pathway (AID 743223; active means well fitted inhibition curve with a large enough effect in the signal ratio in the repeat runs, not every such curve was filed as active; the % refers to the signal ratio; further: potency means the concentration at half of the fitted maximal effect). An outline of the steps: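 Reporter line VDR-bla; stimulus 1alpha,25-(OH)2 vitamin D3, 3 nM final; compound co-addition, 16 h 37C/5% CO2; LiveBLAzer B/G substrate 2 h RT; fluorescence intensity.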
Sequence of Vitamin D3 receptor (Homo sapiens) (P11473 whole entry, looked up): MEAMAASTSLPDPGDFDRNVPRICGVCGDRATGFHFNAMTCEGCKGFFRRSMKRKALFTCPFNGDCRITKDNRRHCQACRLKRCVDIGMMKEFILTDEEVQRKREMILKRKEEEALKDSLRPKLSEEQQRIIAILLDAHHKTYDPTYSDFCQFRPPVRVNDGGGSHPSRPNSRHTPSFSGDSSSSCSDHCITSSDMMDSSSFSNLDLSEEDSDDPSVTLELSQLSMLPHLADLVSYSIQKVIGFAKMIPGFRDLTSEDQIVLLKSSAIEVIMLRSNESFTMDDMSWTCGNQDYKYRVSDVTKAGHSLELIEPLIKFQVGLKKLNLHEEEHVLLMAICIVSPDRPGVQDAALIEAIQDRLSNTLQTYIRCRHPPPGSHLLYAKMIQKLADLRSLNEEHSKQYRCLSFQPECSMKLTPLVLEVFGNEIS

Records with an inconclusive call do not appear. Active and inactive are the calls of the source. Unless noted, the call rests on the fitted dose curve; in most records, active means well fitted curve in the direction sought with a large enough effect in the repeat runs; inconclusive means weak or mixed curves; inactive means no such curve, though single readings can be large; an effect the other way counts as inactive or inconclusive.

Sequence of Peroxisome proliferator-activated receptor delta (Homo sapiens) (Q03181 whole entry, looked up): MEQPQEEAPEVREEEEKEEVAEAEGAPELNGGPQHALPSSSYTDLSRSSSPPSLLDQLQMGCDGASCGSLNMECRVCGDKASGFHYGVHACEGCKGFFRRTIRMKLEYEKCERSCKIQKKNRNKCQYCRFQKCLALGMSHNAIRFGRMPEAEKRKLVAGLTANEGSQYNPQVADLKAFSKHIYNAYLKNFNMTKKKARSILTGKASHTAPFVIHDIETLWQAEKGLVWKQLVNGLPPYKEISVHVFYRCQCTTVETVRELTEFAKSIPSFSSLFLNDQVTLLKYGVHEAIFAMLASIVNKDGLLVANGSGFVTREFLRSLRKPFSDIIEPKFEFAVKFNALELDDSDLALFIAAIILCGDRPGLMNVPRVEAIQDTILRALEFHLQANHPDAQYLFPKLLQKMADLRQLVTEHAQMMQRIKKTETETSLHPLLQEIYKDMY
Sequence of Bile acid receptor (Homo sapiens) (Q96RI1 whole entry, looked up): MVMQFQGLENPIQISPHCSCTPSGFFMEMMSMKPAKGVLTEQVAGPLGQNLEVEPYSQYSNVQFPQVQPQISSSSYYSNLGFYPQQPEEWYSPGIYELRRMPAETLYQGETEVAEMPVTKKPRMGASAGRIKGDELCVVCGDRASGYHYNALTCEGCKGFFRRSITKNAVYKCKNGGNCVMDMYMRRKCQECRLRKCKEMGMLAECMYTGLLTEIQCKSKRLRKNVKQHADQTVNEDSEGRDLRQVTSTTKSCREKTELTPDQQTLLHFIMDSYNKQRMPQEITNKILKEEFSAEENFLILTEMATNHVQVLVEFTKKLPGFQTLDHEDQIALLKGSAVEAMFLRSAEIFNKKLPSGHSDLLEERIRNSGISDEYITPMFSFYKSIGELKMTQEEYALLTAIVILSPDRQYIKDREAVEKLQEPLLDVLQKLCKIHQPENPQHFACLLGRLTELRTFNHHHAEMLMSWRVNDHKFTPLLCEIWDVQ
Sequence of Retinoic acid receptor RXR-alpha (Homo sapiens) (P19793 whole entry, looked up): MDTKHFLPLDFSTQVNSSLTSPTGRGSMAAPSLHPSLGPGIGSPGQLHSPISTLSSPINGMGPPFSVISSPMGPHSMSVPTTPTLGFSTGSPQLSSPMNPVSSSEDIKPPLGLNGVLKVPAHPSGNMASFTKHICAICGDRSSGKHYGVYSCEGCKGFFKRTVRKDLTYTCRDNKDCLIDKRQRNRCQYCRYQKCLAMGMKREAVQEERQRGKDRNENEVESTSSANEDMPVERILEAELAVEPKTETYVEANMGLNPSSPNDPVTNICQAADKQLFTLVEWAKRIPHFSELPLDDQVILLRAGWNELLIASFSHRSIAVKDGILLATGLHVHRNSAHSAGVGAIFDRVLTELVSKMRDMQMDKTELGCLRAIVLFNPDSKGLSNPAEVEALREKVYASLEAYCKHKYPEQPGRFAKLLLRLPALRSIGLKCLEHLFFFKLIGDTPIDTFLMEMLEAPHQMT

Turning to `O=C(O)c1c(Cl)cccc1Cl`, the Potency entry in assay [1], in assay [2], in assay [3], in assay [4], in assay [5] and in assay [6] was “inactive” each time. The Potency entry in assay [7], in [8], in assay [9], in assay [10], in [11] and in assay [12] was “inactive” each time. In addition, the Potency entry in assay [13], in [14], in [15] and in assay [16] was “inactive” throughout.
Turning to `Oc1ccc2c(c1)-c1ccccc1C2`, the Potency result in assay [1], in [2], in [3], in assay [4], in assay [5] and in assay [6] was “inactive” each time. For the same compound, the Potency entry in [7], in assay [17], in assay [8], in assay [10], in [11] and in assay [12] was “inactive” each time. Besides, the Potency entry in assay [13], in assay [14] and in assay [16] was “inactive” throughout.
Regarding `CN1CCC(Nc2ncc3ncnc(Nc4ccc(F)c(Cl)c4)c3n2)CC1`, the Potency was 5.96 µM (active) in assay [2], 11.9 µM (active) in assay [5], 29.8 µM (active) in [7] and 21.3 µM (active) in assay [9]. Further, the Potency result in assay [10], in assay [11], in assay [18] and in assay [13] was “inactive” each time.
Regarding `CCN(CCC#N)c1ccc(N=Nc2c(Cl)cc([N+](=O)[O-])cc2Cl)cc1`, the Potency entry in [1], in assay [3], in assay [6], in assay [8], in [10] and in assay [11] was “inactive” in each case. Besides, the Potency entry in assay [18] and in assay [13] was “inactive” in each case.
Regarding `O=C(Nc1cccc([N+](=O)[O-])c1)c1cc2ccccc2cc1O`, the Potency result in [1], in assay [5], in assay [17], in assay [10], in assay [11] and in assay [13] was “inactive” throughout. The Potency in assay [8] was 1.23 µM (active); in [12] it was 4.33 µM (active).
`CCCN(CCC)C(=O)C(CCC(=O)OCCCN1CCN(CCOC(=O)Cc2c(C)n(C(=O)c3ccc(Cl)cc3)c3ccc(OC)cc23)CC1)NC(=O)c1ccccc1` (stereo unspecified): the Potency was 21.1 µM (active) in assay [2]; 26.6 µM (active) in assay [3]; 16.8 µM (active) in [5]; 26.6 µM (active) in [7]; 26.8 µM (active) in [9]; 21.3 µM (active) in assay [10]. The Potency result in assay [6], in assay [11], in assay [18] and in [13] was “inactive” throughout.
For the compound `O=c1[nH]sc2cc(Cl)ccc12`, the Potency in assay [2] was 11.9 µM (active); in assay [8], 29.8 µM (active); in assay [18], 26.6 µM (active); in [16] it was 26.8 µM (active). For the same compound, the Potency result in [6], in assay [10] and in assay [11] was “inactive” each time.
Turning to `CC(C)(C)NC(=O)[C@@H]1C[C@@H]2CCCC[C@@H]2CN1C[C@@H](O)[C@H](Cc1ccccc1)NC(=O)[C@H](CC(N)=O)NC(=O)c1ccc2ccccc2n1`, the Potency result in assay [1] and in [6] was “inactive” throughout. In addition, the Potency in [2] was 44.2 µM (active); in assay [5] it was 55.7 µM (active); in assay [8], 44.2 µM (active); in assay [10], 55.7 µM (active); in assay [11], 49.6 µM (active); in assay [12], 55.2 µM (active). For the same compound, the Potency in assay [16] is 24.9 µM (active).
Consider `CCCCCCCCCCCCCCCCCC[N+](C)(C)Cc1ccccc1`, for which the Potency is 13.9 µM (active) in assay [2]; 19.7 µM (active) in assay [5]; 27.8 µM (active) in assay [7]; 22.1 µM (active) in assay [19]; 13.9 µM (active) in assay [8]; 22.1 µM (active) in [10]. The Potency in [18] is 27.6 µM (active); in [12], 15.5 µM (active); in assay [13], 39.3 µM (active); in [16], 4.95 µM (active).
